Rows were chosen to be rich in hits. Some 3.1% of all compounds tested hit in one or more screens of this group.
Rin1-Abl PPI inh = inhibitors of Rin1-Abl protein binding, primary screen, biochemical, TR-FRET. inhibition, % at 7.35 µM. 360,000 compounds, 0.4% hits. AID 588664, 2011; in the data active means inhibition above about 5%, passing the limit was not always enough
MBD2 inh = inhibitors of MBD2 binding to methylated DNA, primary screen, biochemical, TR-FRET, DNA-binding domain, human; 370,000 compounds, 0.31% hits; inhibition, % at 4.4 µM; Methyl-CpG-binding domain protein 2 (Homo sapiens), Q9UBB5; AID 686964, 2013; MBD2 binding to methylated oligonucleotide; in the data active means inhibition above about 13%
UHRF1 binding = UHRF1 methylated DNA binding inhibitors, primary screen, counter-screen for MBD2 inhibitor project, biochemical, TR-FRET, human UHRF1, single concentration. E3 ubiquitin-protein ligase UHRF1 (Homo sapiens), Q96T88. UHRF1 binding to methylated oligo. inhibition, % at 4.4 µM. 370,000 compounds, 0.75% hits; in the data active means inhibition above about 21%;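 further: UHRF1 SRA domain binding a hemimethylated CpG hairpin DNA probe; 0% = median of test compound wells and 100% = reference inhibitor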
LEDGF integ inh = blockers of LEDGF/p75-dependent integrase strand transfer – biochemical, TR-FRET, high throughput, primary screen; inhibition, % at 3.7 µM; 370,000 compounds, 0.64% hits; TR-FRET IN-LEDGF/p75 DNA integration, Eu/Cy5; HIV-1 integrase (with human LEDGF/p75);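 active means inhibition above the screen-wide mean plus 3 SD, cut at about 13% in these data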;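 further: signal is the Cy5 over europium emission ratio at 671 and 618 nm; 0% = plate median of compound wells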
proKLK7 act = proKLK7 zymogen activators, primary screen, biochemical, fluorescence intensity; purified proKLK7, EDANS-DABCYL substrate fluorescence; 100% is mature enzyme control, 0% vehicle; activation, % at 7 µM; 370,000 compounds, 0.9% hits; AID 652039, 2013;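 active means activation above the mean of all tested compounds plus 3 SD, computed per campaign excluding outliers beyond control limits, cut at about 13% in these data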
Target sequence (P49862 whole entry, looked up): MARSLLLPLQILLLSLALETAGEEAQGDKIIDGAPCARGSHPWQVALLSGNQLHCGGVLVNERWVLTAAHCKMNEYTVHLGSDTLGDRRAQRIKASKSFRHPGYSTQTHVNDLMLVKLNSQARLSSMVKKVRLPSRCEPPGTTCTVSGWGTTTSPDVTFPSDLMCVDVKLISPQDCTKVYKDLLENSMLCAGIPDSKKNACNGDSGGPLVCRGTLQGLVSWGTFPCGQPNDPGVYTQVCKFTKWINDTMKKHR
Neddylation inh = inhibitors of cullin neddylation, primary screen, biochemical, TR-FRET, uHTS, NAE and Ubc12; calls only at 25 µM; 360,000 compounds, 0.58% hits; AID 651699, 2012; in the data active means inhibition above about 36%
proKLK7 act conf = proKLK7 zymogen activators, confirmation, biochemical, fluorescence intensity, triplicate; shares compounds with proKLK7 act; purified proKLK7, EDANS-DABCYL substrate fluorescence; scaled: vehicle 0, mature enzyme 100; activation, % at 7 µM; 3,200 compounds, 68% hits; AID 686949, 2013;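 active means activation, as change over the incubation, above the mean of all tested compounds plus 3 SD, cut at about 13% in these data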
EDANS interfere = EDANS-DABCYL substrate optical interference, artefact control for kallikrein-7 zymogen activator project, biochemical, fluorescence intensity, high throughput. shares compounds with proKLK7 act. no enzyme, 4 h; solvent 0%, active enzyme control 100%. activation, % at 7 µM. 3,200 compounds, 80% hits. AID 686952, 2013;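 active means activation above the all-compound mean plus 3 SD, ignoring values outside control-based bounds, cut at about 4.8% in these data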;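 further: value is the 4 h activation minus the activation read at time zero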
Active calls of the source: *; i = inactive; x = not tested or not shown.

SMILES	Rin1-Abl PPI inh	MBD2 inh	UHRF1 binding	LEDGF integ inh	proKLK7 act	Neddylation inh	proKLK7 act conf	EDANS interfere
COc1cc2cc(CN(Cc3nnnn3Cc3ccccc3)CC3CCCO3)c(=O)[nH]c2cc1OC (configuration not stated)	-3	-7	-10	1	41*	x	-5	-11
Cc1ccc(C=Nc2ccccc2C(N)=O)s1	2	-3	-4	0	17*	x	12	14*
Cc1[nH]nc2c1C(c1ccc(OC(=O)c3ccco3)cc1)C(C#N)=C(N)O2 (configuration not stated)	-1	1	4	-2	310*	i	1	-2
Fc1ccc(NC(=S)NC23CN4CN(CN(C4)C2)C3)cc1	-3	-5	-3	0	0	i	x	x
Cc1cccn2c(=O)c3cc(C(=O)NCc4cccnc4)c(=N)n(C(C)C)c3nc12	-2	-13	-7	2	134*	i	51*	67*
Cc1ccnc2nc(C(=O)OCC(=O)c3ccc(NC(=O)CC(C)C)cc3)nn12	3	2	2	0	-4	i	x	x
COc1ccc(CCN2CC(=O)N3CCc4ccc(N5CCOCC5)cc4C3CC2=O)cc1OC (configuration not stated)	x	-1	4	-3	0	x	x	x
CC1=C(C(=O)Nc2ccccn2)C(c2cn(C)nc2C)C2=C(CCCC2=O)N1 (configuration not stated)	1	-3	-1	2	15*	x	19*	21*
Cc1nc2sc(C#N)c(N)c2c2c1CCCC2	0	-2	-3	0	15*	x	15*	22*
CNc1cncc(-c2cccc(O)c2)n1	0	-3	-5	7	37*	x	35*	36*
CCc1c(C)c2cc(Cl)c(O)c(CN(C)C)c2oc1=O	-5	-5	-2	4	80*	i	66*	67*
NC(=O)COc1ccc2cc(-c3ccc(F)cc3)c(=O)oc2c1	-1	4	5	-4	33*	x	-14	-63
COc1ccc(C(CCN2CCN(c3ccccc3)CC2)c2c(O)cc(OC)cc2OC)cc1 (configuration not stated)	1	3	-5	1	1	i	x	x
NC(=O)[C@H]1CC2(CC(c3cccc(NC(=O)COc4ccc(Cl)cc4)c3)=NO2)CN1C(=O)Cc1ccc([N+](=O)[O-])cc1 (some centres not stated)	0	9	0	1	0	i	x	x
CCCCc1c(C)c2ccc(OCC(C)=O)cc2oc1=O	-1	7	0	2	4	x	x	x
Nc1nc2sc3c(c2cc1C(=O)N1CCOCC1)CCCC3	2	2	0	1	14*	x	12	14*
COc1ccc(OCC(=O)NC2CCCN(Cc3ccc(Cl)cc3)C2)cc1 (configuration not stated)	-2	2	1	0	0	i	x	x
OC(COc1ccc(Br)cc1)CN1CCN(c2ccccc2)CC1 (configuration not stated)	-3	-3	1	-5	0	i	x	x
CCN(CC(=O)Nc1c(F)cccc1F)C(=O)c1ccc2ccccc2n1	0	-1	4	-4	0	i	x	x
O=C(Nc1c(-c2ccc(F)c(F)c2)nc2ncccn12)C1CC1	x	-4	1	-2	18*	x	52*	57*
Cc1cc(=O)n2ccccc2c1C#N	-4	1	-6	-2	48*	x	70*	70*

Assay outcomes: PubChem, several laboratories
